Data as given in publication PMC5515408, “Sequence-specific DNA binding by MYC/MAX to low-affinity non-E-box motifs”.
Whole data set: some 5,000 sequences, median “log2 normalized fluorescence” near 0.089, cut for the highest 2% near 0.81. For the sample, the highest values were picked, then their nearest neighbours and some sequences at random.

Target: MYC (p64);MAX (p21), in MYC:MAX (human;human, UniProt P01106-1;P61244-2 1-439;1-151, |)
Test: protein-binding microarray (anti-MAX antibody); PBM: 15 mM Tris-HCl pH 7.5, 100 mM KCl, 0.075% NP40, 7.5 mM beta-mercaptoethanol, 375 ng/ul BSA, 8 ng/ul poly(dA-dT):(dA-dT), 550 ng complex, 60 min, room tempe; high values mean tight binding
Conditions: protein: recombinant;recombinant; tags: 6xHis;6xHis; copies: 1;1; label: 3' end of printed strand (linker) attached to glass slide; dsDNA, one strand shown
Summary of the method: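 Recombinant His-tagged human MYC:MAX or MAX:MAX dimers (550 ng, expressed in E. coli) were incubated for 60 min at room temperature in Tris-KCl buffer, pH 7.5, with NP40, BSA and poly(dA-dT) competitor. The custom Agilent glass array held ~5000 unique 12-nt sequences, each spotted in triplicate and made double-stranded by primer extension. Bound protein was detected with anti-MAX and secondary antibodies and scanned at 543 nm. Binding is reported as log2 normalized fluorescence.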

Sequence of MYC (p64);MAX (p21), in MYC:MAX (P01106 16-454, chain 1 of 2): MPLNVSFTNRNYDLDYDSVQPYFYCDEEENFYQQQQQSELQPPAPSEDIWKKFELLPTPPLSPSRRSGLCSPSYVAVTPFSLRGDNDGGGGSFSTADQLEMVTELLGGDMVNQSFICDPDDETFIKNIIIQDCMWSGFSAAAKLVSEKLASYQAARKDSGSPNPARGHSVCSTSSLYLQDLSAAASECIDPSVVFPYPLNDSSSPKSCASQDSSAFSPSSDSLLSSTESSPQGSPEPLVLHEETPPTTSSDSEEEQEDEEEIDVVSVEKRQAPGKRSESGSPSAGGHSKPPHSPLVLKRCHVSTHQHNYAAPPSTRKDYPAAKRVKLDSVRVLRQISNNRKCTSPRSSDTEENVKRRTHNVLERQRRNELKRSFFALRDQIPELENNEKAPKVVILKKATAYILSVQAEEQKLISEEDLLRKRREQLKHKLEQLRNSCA
Sequence of MYC (p64);MAX (p21), in MYC:MAX (P61244 other isoform, or with tags, fused parts or gaps |, chain 2 of 2): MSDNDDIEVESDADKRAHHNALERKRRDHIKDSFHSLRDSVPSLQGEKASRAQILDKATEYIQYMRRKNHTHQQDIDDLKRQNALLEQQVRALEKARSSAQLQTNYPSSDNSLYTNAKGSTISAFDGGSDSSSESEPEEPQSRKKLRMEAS

Row | Sequence | binding signal
1 | CCGGCTGAAAGGGGGTATTAATAGCTAAGATTACTATATCGACG | 0.83 log2 normalized fluorescence
2 | CCGGCTGATGTAATGTATTAATAGCTAAGATTACTATATCGACG | 0.000857 log2 normalized fluorescence
3 | CCGGCTGATGAGACGTATTAATAGCTAAGATTACTATATCGACG | -0.0198 log2 normalized fluorescence
4 | CCGGCTGAGAGTACGTATTAATAGCTAAGATTACTATATCGACG | 0.142 log2 normalized fluorescence
5 | CCGGCAGCCACGTGGTATTAATAGCTAAGATTACTATATCGACG | 0.908 log2 normalized fluorescence
6 | CCGGCTGATCCGCTGTATTAATAGCTAAGATTACTATATCGACG | -0.0182 log2 normalized fluorescence
7 | CCGGCGGACACGTGGAGTTAATAGCTAAGATTACTATATCGACG | 0.745 log2 normalized fluorescence
8 | CCGGCTGACCATTGGTATTAATAGCTAAGATTACTATATCGACG | 0.0788 log2 normalized fluorescence
9 | CCGGCTGACACGTGTTGTTAATAGCTAAGATTACTATATCGACG | 0.83 log2 normalized fluorescence
10 | CCGGCTGAATCAAAGTATTAATAGCTAAGATTACTATATCGACG | -0.00984 log2 normalized fluorescence
11 | CCGGCTGGCACGCGGTCTTAATAGCTAAGATTACTATATCGACG | 0.784 log2 normalized fluorescence
12 | CCGGCAGACACGAGGTATTAATAGCTAAGATTACTATATCGACG | 0.93 log2 normalized fluorescence
13 | CCGGCTGACACGTGCCATTAATAGCTAAGATTACTATATCGACG | 1 log2 normalized fluorescence
14 | CCGGCAGACTCGTTGTATTAATAGCTAAGATTACTATATCGACG | 0.374 log2 normalized fluorescence
15 | CCGGCAAGCACGTGGTATTAATAGCTAAGATTACTATATCGACG | 0.835 log2 normalized fluorescence
16 | CCGGCTGCCACGTGTTATTAATAGCTAAGATTACTATATCGACG | 0.969 log2 normalized fluorescence
17 | CCGGCTGAAGTTGTGTATTAATAGCTAAGATTACTATATCGACG | 0.0113 log2 normalized fluorescence
18 | CCGGCTGGGTCGTGGTATTAATAGCTAAGATTACTATATCGACG | 0.0754 log2 normalized fluorescence
19 | CCGGCTCACACGAGGTTTTAATAGCTAAGATTACTATATCGACG | 0.866 log2 normalized fluorescence
20 | CCGGCTGAACATGGGTATTAATAGCTAAGATTACTATATCGACG | 0.288 log2 normalized fluorescence
21 | CCGGCTTACACGTGTTATTAATAGCTAAGATTACTATATCGACG | 1.05 log2 normalized fluorescence
22 | CCGGCTGACACGTGGGCTTAATAGCTAAGATTACTATATCGACG | 0.74 log2 normalized fluorescence
23 | CCGGCGCAAACGTGGTATTAATAGCTAAGATTACTATATCGACG | 0.579 log2 normalized fluorescence
24 | CCGGCTGACACGTGGTCTTAATAGCTAAGATTACTATATCGACG | 1.02 log2 normalized fluorescence
25 | CCGGCTGATGTTAGGTATTAATAGCTAAGATTACTATATCGACG | 0.122 log2 normalized fluorescence

Row | Sequence | binding signal
26 | CCGGCTGATGGCCTGTATTAATAGCTAAGATTACTATATCGACG | 0.18 log2 normalized fluorescence
27 | CCGGCGGGCACGTGGTCTTAATAGCTAAGATTACTATATCGACG | 0.929 log2 normalized fluorescence
28 | CCGGCTGAACCAGTGTATTAATAGCTAAGATTACTATATCGACG | 0.036 log2 normalized fluorescence
29 | CCGGCTGCCACGAGGAATTAATAGCTAAGATTACTATATCGACG | 0.707 log2 normalized fluorescence
30 | CCGGCTCTCACGTGGTATTAATAGCTAAGATTACTATATCGACG | 0.891 log2 normalized fluorescence
31 | CCGGCTGACTGGAGGTATTAATAGCTAAGATTACTATATCGACG | 0.07 log2 normalized fluorescence
32 | CCGGCTGACACGATATATTAATAGCTAAGATTACTATATCGACG | 0.408 log2 normalized fluorescence
33 | CCGGCCGTCACGTGGTATTAATAGCTAAGATTACTATATCGACG | 0.809 log2 normalized fluorescence
34 | CCGGCTGACACGTGGAGTTAATAGCTAAGATTACTATATCGACG | 0.923 log2 normalized fluorescence
35 | CCGGCTGTCACGTGATATTAATAGCTAAGATTACTATATCGACG | 0.587 log2 normalized fluorescence
36 | CCGGCTGACCCCGTGTATTAATAGCTAAGATTACTATATCGACG | 0.42 log2 normalized fluorescence
37 | CCGGCACGCACGTGGTATTAATAGCTAAGATTACTATATCGACG | 0.838 log2 normalized fluorescence
38 | CCGGCTGACACGTGGTATTAATAGCTAAGATTACTATATCGACG | 0.825 log2 normalized fluorescence
39 | CCGGCGGACACGTGGTATTAATAGCTAAGATTACTATATCGACG | 0.99 log2 normalized fluorescence
40 | CCGGCTGATGAGGTGTATTAATAGCTAAGATTACTATATCGACG | -0.000883 log2 normalized fluorescence
41 | CCGGCTGACCTGACGTATTAATAGCTAAGATTACTATATCGACG | 0.202 log2 normalized fluorescence
42 | CCGGCTAGCACGTGTTTTTAATAGCTAAGATTACTATATCGACG | 0.813 log2 normalized fluorescence
43 | CCGGCTGACACGTGAACTTAATAGCTAAGATTACTATATCGACG | 0.796 log2 normalized fluorescence
44 | CCGGCTATAACGTGGTATTAATAGCTAAGATTACTATATCGACG | 0.627 log2 normalized fluorescence
45 | CCGGCTGACCGTAAGTATTAATAGCTAAGATTACTATATCGACG | 0.214 log2 normalized fluorescence
46 | CCGGCTGGAGCGTGGTATTAATAGCTAAGATTACTATATCGACG | 0.418 log2 normalized fluorescence
47 | CCGGCTGAGGCAAGGTATTAATAGCTAAGATTACTATATCGACG | 0.281 log2 normalized fluorescence
48 | CCGGCCGACACGTGTTATTAATAGCTAAGATTACTATATCGACG | 0.999 log2 normalized fluorescence
49 | CCGGCTGATGGCGGGTATTAATAGCTAAGATTACTATATCGACG | 0.232 log2 normalized fluorescence
50 | CCGGCTGACACGTGTGGTTAATAGCTAAGATTACTATATCGACG | 0.792 log2 normalized fluorescence

Row | Sequence | binding signal
51 | CCGGCTGACGGCAGGTATTAATAGCTAAGATTACTATATCGACG | -0.00507 log2 normalized fluorescence
52 | CCGGCAGCTACGTGGTATTAATAGCTAAGATTACTATATCGACG | 0.389 log2 normalized fluorescence
53 | CCGGCTGAACCTACGTATTAATAGCTAAGATTACTATATCGACG | 0.131 log2 normalized fluorescence
54 | CCGGCTGACACGTGACGTTAATAGCTAAGATTACTATATCGACG | 0.654 log2 normalized fluorescence
55 | CCGGCTGACGTGTGGTATTAATAGCTAAGATTACTATATCGACG | 0.252 log2 normalized fluorescence
56 | CCGGCCTACACGTGGTGTTAATAGCTAAGATTACTATATCGACG | 0.779 log2 normalized fluorescence
57 | CCGGCAGACATGGGGTATTAATAGCTAAGATTACTATATCGACG | 0.458 log2 normalized fluorescence
58 | CCGGCTTACACGTGGTGTTAATAGCTAAGATTACTATATCGACG | 0.827 log2 normalized fluorescence
59 | CCGGCTGACACGTAGAGTTAATAGCTAAGATTACTATATCGACG | 0.293 log2 normalized fluorescence
60 | CCGGCTGACCGCGGGTATTAATAGCTAAGATTACTATATCGACG | 0.33 log2 normalized fluorescence
61 | CCGGCTGAAGGACCGTATTAATAGCTAAGATTACTATATCGACG | 0.0673 log2 normalized fluorescence
62 | CCGGCTGAAGGCCCGTATTAATAGCTAAGATTACTATATCGACG | 0.0982 log2 normalized fluorescence
63 | CCGGCTGACCTGTTGTATTAATAGCTAAGATTACTATATCGACG | 0.216 log2 normalized fluorescence
64 | CCGGCTGACACTTAGTATTAATAGCTAAGATTACTATATCGACG | 0.231 log2 normalized fluorescence
65 | CCGGCCGACACGCGGTATTAATAGCTAAGATTACTATATCGACG | 0.697 log2 normalized fluorescence
66 | CCGGCTGACCCGTGGTCTTAATAGCTAAGATTACTATATCGACG | 0.399 log2 normalized fluorescence
67 | CCGGCACCCACGTGGTATTAATAGCTAAGATTACTATATCGACG | 0.845 log2 normalized fluorescence
68 | CCGGCTTACAAGTGTTATTAATAGCTAAGATTACTATATCGACG | 0.479 log2 normalized fluorescence
69 | CCGGCTCACACGTGGTATTAATAGCTAAGATTACTATATCGACG | 0.998 log2 normalized fluorescence
70 | CCGGCTAACACGCGGTCTTAATAGCTAAGATTACTATATCGACG | 0.739 log2 normalized fluorescence
71 | CCGGCCTTCACGTGGTATTAATAGCTAAGATTACTATATCGACG | 0.765 log2 normalized fluorescence
72 | CCGGCTATCACGTGGGATTAATAGCTAAGATTACTATATCGACG | 0.804 log2 normalized fluorescence
73 | CCGGCTGACTACATGTATTAATAGCTAAGATTACTATATCGACG | 0.419 log2 normalized fluorescence
